# miR122 inh: miR-122 suppressors via Renilla sensor increase, primary screen, cell-based, Huh7 psiCHECK-miR122, Renilla luciferase, single point. 48 h. activation, % at 12.5 µM. hit rate 0.14% among 340,000;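 active = mean activation of 30% or more, with every replicate also reaching 30%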;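 note: higher luciferase signal means stronger suppression of miR-122 activity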
# Numbers stand for hits; – = inactive. The entries come from a sample that favours hits as a whole.
SMILES,miR122 inh
COc1ccc(/C=C/C(=O)c2ccc[nH]2)c(OC)c1OC,32
COc1ccc(C#Cc2ccc3c(c2)O[C@@H](CN(C)C(=O)NC2CCCCC2)[C@@H](C)CN([C@H](C)CO)S3(=O)=O)cc1,–
COc1ccc(C(=O)N2C[C@@H]3[C@H](c4ccccc42)[C@H](CO)N3Cc2ccccc2Cl)cc1,–
COc1ccc(NC(=O)N(C)C[C@@H]2Oc3ncc(Br)cc3C(=O)N([C@H](C)CO)C[C@@H]2C)cc1,–
CCOC(=O)/C(=C\C=C1/Sc2ccccc2N1CC)C(C)=O,52
CCC(=O)Nc1ccc2c(c1)OC[C@H](C)N(C(=O)CN1CCOCC1)C[C@H](C)[C@H](OC)CN(C)C2=O,–
CCC(=O)N(C)C[C@@H]1Oc2ncc(C#Cc3cccnc3)cc2C(=O)N([C@H](C)CO)C[C@@H]1C,–
C[C@H](CO)N1C[C@H](C)[C@@H](CN(C)Cc2ccc3c(c2)OCO3)Oc2c(NC(=O)C3CC3)cccc2C1=O,–
COc1cccc(OCc2cc(/C=N/Nc3ccc(C(=O)O)cc3)ccc2OC)c1,47
C[C@@H]1CN([C@H](C)CO)C(=O)c2cc(-c3ccccc3)cnc2O[C@H]1CN(C)C(=O)Nc1ccc2c(c1)OCO2,–
COc1ccccc1C#Cc1ccc2c(c1)O[C@@H](CN(C)Cc1cncnc1)[C@@H](C)CN([C@@H](C)CO)S2(=O)=O,–
O=C(OCc1ccccc1Cl)c1ccccc1C(=O)c1ccccc1,–
Cc1ccc(-c2cnc3c(c2)C(=O)N([C@@H](C)CO)C[C@H](C)[C@@H](CN(C)C(=O)c2ccncc2)O3)cc1,–
Cc1noc(C)c1S(=O)(=O)N(C)C[C@@H]1Oc2c(NC(=O)C3CCOCC3)cccc2C(=O)N([C@@H](C)CO)C[C@@H]1C,–
CC(C)C#Cc1ccc2c(c1)O[C@H](CN(C)C(=O)CC1CC1)[C@@H](C)CN([C@H](C)CO)S2(=O)=O,–
CCC(=O)Nc1ccc2c(c1)C(=O)N(C)C[C@H](OC)[C@@H](C)CN(Cc1ccccc1OC)[C@@H](C)CO2,–
COc1cccc(S(=O)(=O)N(C)C[C@@H]2Oc3ncc(C#CCC(C)C)cc3C(=O)N([C@@H](C)CO)C[C@H]2C)c1,–
Cc1ccc(-c2ccc3c(c2)O[C@H](CN(C)Cc2cccc(C(=O)O)c2)[C@@H](C)CN([C@@H](C)CO)S3(=O)=O)cc1,–
O=C1CC(Sc2nnnn2-c2ccccc2)C(=O)N1c1cccc(Cl)c1 (centres undefined),52
COc1ccccc1-c1cnc2c(c1)C(=O)N([C@H](C)CO)C[C@@H](C)[C@H](CN(C)Cc1ccccc1)O2,–
Cc1ccc(C(=O)C2=C(O)C(=O)N(CCCN3CCOCC3)C23C(=O)N(C)c2ccccc23)o1 (centres undefined),32
COCC#Cc1ccc2c(c1)O[C@H](CN(C)C(=O)C1CCCCC1)[C@@H](C)CN([C@H](C)CO)S2(=O)=O,–
COc1ccc(C#Cc2ccc3c(c2)O[C@H](CN(C)C(=O)NC2CCCCC2)[C@@H](C)CN([C@H](C)CO)S3(=O)=O)cc1,–
CN1C(=O)c2cc(NC(=O)c3ccc(C(F)(F)F)cc3)ccc2OC[C@H]2O[C@H](CC(=O)NCc3ccc4c(c3)OCO4)CC[C@H]21,33
CCCNC(=O)C[C@H]1CC[C@@H]2[C@@H](COc3ccc(NC(=O)c4ccc(C(F)(F)F)cc4)cc3C(=O)N2C)O1,45
SMILES,miR122 inh
C[C@H](CO)N1C[C@H](C)[C@H](CN(C)Cc2ccccn2)Oc2ncc(Br)cc2C1=O,–
CCCC#Cc1ccc2c(c1)O[C@@H](CN(C)C(=O)c1cccnc1)[C@@H](C)CN([C@@H](C)CO)S2(=O)=O,–
C/C=C/c1cnc2c(c1)C(=O)N([C@@H](C)CO)C[C@H](C)[C@@H](CN(C)C(=O)Nc1ccccc1F)O2,–
C[C@H]1CN([C@@H](C)CO)S(=O)(=O)c2ccc(-c3ccncc3)cc2O[C@H]1CN(C)Cc1cncnc1,–
C[C@@H]1CN([C@@H](C)CO)C(=O)c2cc(-c3ccccc3)cnc2O[C@H]1CN(C)C(=O)Nc1ccc2c(c1)OCO2,–
C[C@H]1CN([C@@H](C)CO)C(=O)c2cc(C#CC3(O)CCCC3)cnc2O[C@H]1CN(C)C(=O)C1CCCCC1,–
C[C@H]1CN([C@@H](C)CO)S(=O)(=O)c2ccc(-c3ccccc3)cc2O[C@H]1CN(C)Cc1cncnc1,–
COc1cccc(C#Cc2ccc3c(c2)O[C@H](CN(C)S(=O)(=O)c2ccccc2F)[C@@H](C)CN([C@H](C)CO)S3(=O)=O)c1,–
C[C@@H]1CN([C@@H](C)CO)S(=O)(=O)c2ccc(C#C[C@@H](C)O)cc2O[C@H]1CN(C)Cc1ccc(-c2ccccc2)cc1,41
CCC(=O)N(C)C[C@@H]1Oc2ncc(C#Cc3ccccc3OC)cc2C(=O)N([C@H](C)CO)C[C@H]1C,–
CC(=O)N(C)C[C@@H]1[C@@H](c2ccc(-c3cccnc3)cc2)[C@H](CO)N1C(=O)C1CC1,–
C[C@H]1CN([C@@H](C)CO)C(=O)c2cccc(NC(=O)Nc3ccc4c(c3)OCO4)c2O[C@@H]1CN(C)CC1CCCCC1,–
Cc1noc(C)c1NC(=O)N(C)C[C@H]1Oc2ncc(C#CC3CCCCC3)cc2C(=O)N([C@H](C)CO)C[C@H]1C,–
Cc1noc(C)c1NC(=O)N(C)C[C@H]1Oc2cc(C#CCC(C)C)ccc2S(=O)(=O)N([C@H](C)CO)C[C@H]1C,–
CNC(=O)C[C@@H]1CC[C@@H]2[C@H](COc3ccc(NC(=O)NC(C)C)cc3C(=O)N2C)O1,53
C[C@H](CO)N1C[C@H](C)[C@H](CN(C)CC2CCCC2)Oc2ncc(C#Cc3cccc(F)c3)cc2C1=O,–
C[C@H]1CN([C@@H](C)CO)C(=O)c2cc(C#Cc3ccccc3F)cnc2O[C@H]1CN(C)C(=O)Cc1ccncc1,–
C[C@@H]1CN([C@@H](C)CO)S(=O)(=O)c2ccc(C#Cc3ccncc3)cc2O[C@@H]1CN(C)C(=O)Nc1ccc2c(c1)OCO2,43.2
C/C=C/c1cnc2c(c1)C(=O)N([C@@H](C)CO)C[C@H](C)[C@H](CN(C)C(=O)Cc1cccnc1)O2,–
CCOc1ccc(NS(=O)(=O)c2ccc(NC(=S)NC(=O)CC(C)C)cc2)cc1,–
CCCNC(=O)N(C)C[C@H]1Oc2cc(-c3ccccc3)ccc2S(=O)(=O)N([C@H](C)CO)C[C@H]1C,–
C[C@@H]1CN([C@@H](C)CO)C(=O)c2cc(C3=CCCCC3)cnc2O[C@@H]1CN(C)Cc1ccccc1C(=O)O,–
COc1cccc(C2NC(=S)NC(C)=C2C(=O)c2ccccc2)c1OC (centres undefined),–
COCC#Cc1cnc2c(c1)C(=O)N([C@H](C)CO)C[C@@H](C)[C@H](CN(C)C(=O)Cc1ccccc1)O2,–
C[C@H](CO)N1C[C@H](C)[C@H](CN(C)C(=O)Nc2ccccc2)Oc2cc(-c3cccc(C(=O)N(C)C)c3)ccc2S1(=O)=O,–
COc1ccc(-c2ccc3c(c2)O[C@H](CN(C)C(=O)Nc2ccccc2F)[C@H](C)CN([C@@H](C)CO)S3(=O)=O)cc1,32
C[C@@H]1CN([C@H](C)CO)C(=O)c2cc(C#C[C@@H](C)O)cnc2O[C@@H]1CN(C)C(=O)CN(C)C,–
COc1ccc(NS(=O)(=O)c2cc(NS(=O)(=O)c3cccs3)ccc2C)cc1,–
